Reference: PubChem BioAssay
The source made the active and inactive calls.

How the values were obtained:
[1] = tested on: PRMT1 (protein arginine N-methyltransferase 1); assay: small molecules binding arginine methyltransferase PRMT1 – biochemical, small-molecule microarray, 635 nm fluorescence, primary screen (AID 1088); details: higher = more signal;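 also: binding of Prmt1 protein to compounds spotted on small-molecule microarray slides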
[2] = growth effects on S. cerevisiae YJM789 – YJM789 clinical isolate, OD600, 24 h, basal, primary screen (AID 1089); details: higher = more signal, called active from +8 up or from −8 down;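 also: growth of clinical yeast isolate S. cerevisiae YJM 789 seeded 1000 cells per well; test concentration not given here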
[3] = S. pombe growth modifiers, basal conditions – strain 972, OD600, 24 h, no modulator, primary screen (AID 1090);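 also: basal condition with compound alone and no growth modifier present; test concentration not given here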; details: S. pombe 972 growth, higher = more signal, called active from +8 up or from −8 down
[4] = budding yeast growth modifiers under rapamycin – strain BY4716, OD600, 96 h, primary screen (AID 1091); also: test concentration not given here; details: S. cerevisiae BY4716 + rapamycin, higher = more signal, called active from +8 up or from −8 down
[5] = target: Torsin-1A-interacting protein 2 (Homo sapiens) (UniProt Q8NFQ8); assay: small molecules binding lysate-expressed LULL1 – cell lysate, human LULL1 lysate, 635/667 nm fluorescence, primary screen (AID 1092); details: small-molecule microarray, hLULL1 lysate binding, 635 nm fluorescence; higher = more signal;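 also: probe is lysate of COS7 cells overexpressing human LULL1; score merges per-feature 667 nm fluorescence with signal-to-noise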
Torsin-1A-interacting protein 2 (Homo sapiens), sequence (Q8NFQ8 whole entry, looked up): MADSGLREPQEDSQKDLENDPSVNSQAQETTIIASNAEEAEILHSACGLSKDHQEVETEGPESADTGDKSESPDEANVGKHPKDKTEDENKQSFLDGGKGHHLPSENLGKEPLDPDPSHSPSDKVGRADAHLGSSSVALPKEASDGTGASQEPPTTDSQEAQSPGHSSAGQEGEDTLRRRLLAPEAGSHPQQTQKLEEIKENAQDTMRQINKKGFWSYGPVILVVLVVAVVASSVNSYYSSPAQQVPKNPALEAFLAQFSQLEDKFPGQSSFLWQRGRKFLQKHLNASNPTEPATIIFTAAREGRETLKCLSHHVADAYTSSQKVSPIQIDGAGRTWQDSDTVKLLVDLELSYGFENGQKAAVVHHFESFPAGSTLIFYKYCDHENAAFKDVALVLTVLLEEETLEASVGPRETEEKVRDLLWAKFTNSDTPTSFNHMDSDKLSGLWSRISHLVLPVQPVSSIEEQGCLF

[6] = optical density change of DRC41 E. coli – strain DRC41, OD650, 24 h, E. coli filamentation project, primary screen (AID 1093);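 also: MC1000 strain lacking acrAB efflux and sulA so SOS filamentation is blocked; test concentration not given here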; details: E. coli DRC41 growth, higher = more signal, called active from +8 up or from −8 down
[7] = probe aLefty2 binding to arrayed compounds – biochemical, biotinylated probe, 635/667 nm fluorescence, primary screen (AID 1094); details: small-molecule microarray, higher = more signal;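 also: score merges spot fluorescence near 667 nm with spot signal-to-noise ratio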
[8] = tested on: Noggin (protein binding on small-molecule microarray); assay: small molecules binding Noggin protein – biochemical, 635/667 nm fluorescence, primary screen (AID 1095); details: 635 nm fluorescence, higher = more signal;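 also: score merges 667 nm feature fluorescence with signal to noise over triplicate slides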
[9] = target: Neurogenic locus notch homolog protein 3 (Homo sapiens) (UniProt Q9UM47); assay: small molecules binding NOTCH3 protein – biochemical, 635/667 nm fluorescence, primary screen (AID 1096); details: small-molecule microarray, 635 nm fluorescence, higher = more signal
Neurogenic locus notch homolog protein 3 (Homo sapiens), sequence (Q9UM47 whole entry, looked up): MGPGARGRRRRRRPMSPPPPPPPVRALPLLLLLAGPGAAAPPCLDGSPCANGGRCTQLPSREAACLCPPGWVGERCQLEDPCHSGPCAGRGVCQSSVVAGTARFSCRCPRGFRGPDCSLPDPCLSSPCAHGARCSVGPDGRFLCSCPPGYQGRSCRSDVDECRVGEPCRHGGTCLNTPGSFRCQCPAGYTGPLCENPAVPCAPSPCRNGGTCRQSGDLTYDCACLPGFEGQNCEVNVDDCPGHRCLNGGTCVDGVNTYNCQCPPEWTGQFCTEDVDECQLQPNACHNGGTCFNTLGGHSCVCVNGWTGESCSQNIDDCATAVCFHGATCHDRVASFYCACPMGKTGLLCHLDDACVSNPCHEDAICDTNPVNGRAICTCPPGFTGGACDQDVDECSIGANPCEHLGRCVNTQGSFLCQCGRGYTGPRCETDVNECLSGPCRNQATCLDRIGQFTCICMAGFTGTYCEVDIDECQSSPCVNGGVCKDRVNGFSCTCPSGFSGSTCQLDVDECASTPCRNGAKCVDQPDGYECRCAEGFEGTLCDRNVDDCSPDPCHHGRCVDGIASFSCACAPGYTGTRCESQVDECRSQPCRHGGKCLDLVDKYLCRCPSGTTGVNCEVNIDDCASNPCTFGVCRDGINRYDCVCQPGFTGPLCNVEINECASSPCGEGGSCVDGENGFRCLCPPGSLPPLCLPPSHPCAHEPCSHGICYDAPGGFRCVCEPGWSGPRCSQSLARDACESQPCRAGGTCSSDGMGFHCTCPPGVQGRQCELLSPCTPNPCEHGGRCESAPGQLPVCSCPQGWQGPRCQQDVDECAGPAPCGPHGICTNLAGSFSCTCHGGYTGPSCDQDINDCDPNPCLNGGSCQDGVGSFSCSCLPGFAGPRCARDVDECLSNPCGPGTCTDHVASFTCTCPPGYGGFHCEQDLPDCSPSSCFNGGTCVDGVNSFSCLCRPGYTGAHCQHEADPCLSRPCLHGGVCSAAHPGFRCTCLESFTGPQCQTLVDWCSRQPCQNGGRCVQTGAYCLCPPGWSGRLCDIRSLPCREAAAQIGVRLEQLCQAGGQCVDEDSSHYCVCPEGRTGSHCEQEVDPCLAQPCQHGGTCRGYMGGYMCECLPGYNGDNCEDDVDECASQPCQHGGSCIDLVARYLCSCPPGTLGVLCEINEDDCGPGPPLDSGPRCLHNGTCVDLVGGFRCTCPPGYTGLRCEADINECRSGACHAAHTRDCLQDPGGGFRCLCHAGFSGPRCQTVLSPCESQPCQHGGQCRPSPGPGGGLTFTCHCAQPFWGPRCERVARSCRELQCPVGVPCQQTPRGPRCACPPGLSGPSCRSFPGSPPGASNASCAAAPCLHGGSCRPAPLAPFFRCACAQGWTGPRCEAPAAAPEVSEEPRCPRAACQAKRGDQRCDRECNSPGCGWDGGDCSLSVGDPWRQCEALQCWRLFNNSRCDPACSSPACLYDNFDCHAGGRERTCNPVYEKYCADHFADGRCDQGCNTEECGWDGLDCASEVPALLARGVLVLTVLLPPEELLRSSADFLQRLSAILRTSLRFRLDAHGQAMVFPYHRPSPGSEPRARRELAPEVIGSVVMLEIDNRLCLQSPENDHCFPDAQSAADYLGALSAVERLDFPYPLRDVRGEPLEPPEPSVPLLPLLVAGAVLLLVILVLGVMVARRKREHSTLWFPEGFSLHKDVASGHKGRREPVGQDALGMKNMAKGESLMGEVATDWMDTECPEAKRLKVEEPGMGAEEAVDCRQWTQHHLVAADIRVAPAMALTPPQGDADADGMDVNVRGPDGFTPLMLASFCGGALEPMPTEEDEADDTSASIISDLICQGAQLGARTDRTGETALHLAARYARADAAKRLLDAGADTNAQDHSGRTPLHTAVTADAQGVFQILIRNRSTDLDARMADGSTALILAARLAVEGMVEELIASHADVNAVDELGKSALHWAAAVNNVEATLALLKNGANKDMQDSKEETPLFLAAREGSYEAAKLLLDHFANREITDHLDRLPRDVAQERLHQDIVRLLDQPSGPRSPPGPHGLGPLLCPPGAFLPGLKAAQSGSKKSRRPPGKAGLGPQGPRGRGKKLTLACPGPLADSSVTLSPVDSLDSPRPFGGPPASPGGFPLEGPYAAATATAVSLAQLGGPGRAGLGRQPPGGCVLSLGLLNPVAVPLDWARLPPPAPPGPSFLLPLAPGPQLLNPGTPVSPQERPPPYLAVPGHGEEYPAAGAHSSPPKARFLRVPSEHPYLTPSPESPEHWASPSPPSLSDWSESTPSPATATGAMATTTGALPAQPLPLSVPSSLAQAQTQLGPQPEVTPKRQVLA

[10] = probe aEGFR binding to arrayed compounds – biochemical, biotinylated probe, 635/667 nm fluorescence, primary screen (AID 1097); details: small-molecule microarray, higher = more signal;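 also: probe is a biotinylated anti-EGFR antibody binding compounds printed on slides; score combines fluorescence near 667 nm and signal to noise of each spot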
[11] = tested on: Plasmodium falciparum Sir2 (PF13_0152, Sir2A); assay: Plasmodium falciparum Sir2A binding compounds – biochemical, small-molecule microarray, 635 nm fluorescence, primary screen (AID 1098); details: fluorescence 635 nm, higher = more signal;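 also: score merges spot fluorescence intensity with its signal-to-noise ratio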
[12] = probe aDKK1 binding to arrayed compounds – biochemical, biotinylated probe, 635/667 nm fluorescence, primary screen (AID 1099); details: small-molecule microarray, higher = more signal;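 also: score merges 667nm spot fluorescence with signal to noise across triplicate slides; reference of the scale not given here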
[13] = probe aCHRDL2 binding to arrayed compounds – biochemical, biotinylated probe, 635/667 nm fluorescence, primary screen (AID 1100); details: small-molecule microarray, higher = more signal
[14] = change in splice reporter luminescence, either direction, cell-based, HEK293, spliceosome inhibition project, primary screen (AID 1101); details: HEK293 splicing luciferase reporter, 24 h, higher = more signal, called active from +8 up or from −8 down;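 also: HEK293 cells carrying a splicing-competent luciferase reporter gene; test concentration not given here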
[15] = target: Fibroblast growth factor 10 (Homo sapiens) (UniProt O15520); assay: compounds binding fibroblast growth factor 10 – biochemical, small-molecule microarray, 635 nm fluorescence, primary screen (AID 1102); details: FGF10 binding, fluorescence 635 nm, higher = more signal
Fibroblast growth factor 10 (Homo sapiens), sequence (O15520 whole entry, looked up): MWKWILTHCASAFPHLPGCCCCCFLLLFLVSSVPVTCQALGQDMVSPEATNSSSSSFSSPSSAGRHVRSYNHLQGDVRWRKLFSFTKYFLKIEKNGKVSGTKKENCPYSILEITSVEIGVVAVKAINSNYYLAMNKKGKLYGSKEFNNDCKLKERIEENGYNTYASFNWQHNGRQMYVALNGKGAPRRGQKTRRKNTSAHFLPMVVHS

[16] = tested on: glycogen synthase kinase-3 (GSK3A per assay name; protocol says GSK3B); assay: compounds binding glycogen synthase kinase-3 – biochemical, small-molecule microarray, 635 nm fluorescence, GSK3A, primary screen (AID 1103); details: fluorescence 635 nm, higher = more signal; also: the record names both GSK3A and GSK3B
[17] = target: Epidermal growth factor receptor (Homo sapiens) (UniProt P00533); assay: compounds binding epidermal growth factor receptor – biochemical, small-molecule microarray, 635 nm fluorescence, primary screen (AID 1104); details: EGFR binding, higher = more signal;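 also: score merges 667 nm emission intensity with spot signal to noise over triplicate slides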
Epidermal growth factor receptor (Homo sapiens), sequence (P00533 whole entry, looked up): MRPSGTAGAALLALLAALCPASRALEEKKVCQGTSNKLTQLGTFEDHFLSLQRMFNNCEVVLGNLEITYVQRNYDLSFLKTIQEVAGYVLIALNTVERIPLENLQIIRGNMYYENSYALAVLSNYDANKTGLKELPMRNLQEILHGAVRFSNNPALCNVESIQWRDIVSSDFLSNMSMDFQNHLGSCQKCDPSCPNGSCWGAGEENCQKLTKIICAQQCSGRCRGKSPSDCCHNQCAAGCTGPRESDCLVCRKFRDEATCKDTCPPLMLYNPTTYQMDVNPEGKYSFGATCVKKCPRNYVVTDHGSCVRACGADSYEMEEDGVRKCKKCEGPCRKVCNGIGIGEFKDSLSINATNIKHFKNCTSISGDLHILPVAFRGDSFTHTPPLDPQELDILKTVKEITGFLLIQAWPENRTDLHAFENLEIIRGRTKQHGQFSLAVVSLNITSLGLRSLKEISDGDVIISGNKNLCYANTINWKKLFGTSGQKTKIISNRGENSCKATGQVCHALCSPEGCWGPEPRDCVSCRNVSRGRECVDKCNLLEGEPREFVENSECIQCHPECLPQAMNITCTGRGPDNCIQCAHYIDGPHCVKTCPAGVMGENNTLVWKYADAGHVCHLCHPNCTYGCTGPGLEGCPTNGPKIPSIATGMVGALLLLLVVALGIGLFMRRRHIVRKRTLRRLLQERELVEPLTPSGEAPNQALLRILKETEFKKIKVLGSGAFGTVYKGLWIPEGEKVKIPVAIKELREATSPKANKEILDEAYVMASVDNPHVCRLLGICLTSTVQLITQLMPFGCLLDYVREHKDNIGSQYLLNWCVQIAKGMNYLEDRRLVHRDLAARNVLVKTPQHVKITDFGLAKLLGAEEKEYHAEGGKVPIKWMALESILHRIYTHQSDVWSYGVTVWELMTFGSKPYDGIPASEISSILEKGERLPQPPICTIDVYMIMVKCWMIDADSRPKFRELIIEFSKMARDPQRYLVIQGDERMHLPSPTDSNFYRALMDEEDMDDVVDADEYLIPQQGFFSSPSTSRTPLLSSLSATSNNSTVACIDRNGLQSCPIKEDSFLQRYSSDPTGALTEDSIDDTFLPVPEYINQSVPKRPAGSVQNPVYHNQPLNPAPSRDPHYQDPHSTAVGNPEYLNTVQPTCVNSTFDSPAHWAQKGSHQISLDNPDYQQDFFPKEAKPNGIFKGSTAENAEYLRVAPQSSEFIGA

[18] = target: Follistatin-related protein 3 (Homo sapiens) (UniProt O95633); assay: compounds binding follistatin-related protein 3 – biochemical, small-molecule microarray, 635 nm fluorescence, primary screen (AID 1105); details: FSTL3 binding, higher = more signal;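 also: score merges emission near 667 nm and signal to noise per printed spot across three slides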
Follistatin-related protein 3 (Homo sapiens), sequence (O95633 whole entry, looked up): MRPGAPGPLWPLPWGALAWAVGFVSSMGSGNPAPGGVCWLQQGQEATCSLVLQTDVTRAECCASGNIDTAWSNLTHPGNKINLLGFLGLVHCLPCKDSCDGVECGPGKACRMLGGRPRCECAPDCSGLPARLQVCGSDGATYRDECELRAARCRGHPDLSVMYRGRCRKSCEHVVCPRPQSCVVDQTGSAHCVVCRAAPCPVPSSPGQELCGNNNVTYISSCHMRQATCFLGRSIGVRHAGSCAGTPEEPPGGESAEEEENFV

[19] = target: Dickkopf-related protein 1 (Homo sapiens) (UniProt O94907); assay: small molecules binding DKK1 protein – biochemical, small-molecule microarray, 635 nm fluorescence scan, primary screen (AID 1106); details: higher = more signal;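 also: score merges emission near 667 nm with signal to noise over three replicate slides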
Dickkopf-related protein 1 (Homo sapiens), sequence (O94907 whole entry, looked up): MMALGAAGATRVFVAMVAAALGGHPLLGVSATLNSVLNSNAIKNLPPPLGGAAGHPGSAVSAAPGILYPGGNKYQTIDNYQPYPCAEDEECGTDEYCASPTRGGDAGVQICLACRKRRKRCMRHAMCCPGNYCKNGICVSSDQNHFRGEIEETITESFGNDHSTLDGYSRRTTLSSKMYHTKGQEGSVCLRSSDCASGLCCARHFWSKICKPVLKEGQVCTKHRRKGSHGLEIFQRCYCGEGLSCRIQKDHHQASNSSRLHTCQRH

[20] = tested on: Inhibin beta A chain (activin A); assay: small molecules binding activin A – biochemical, small-molecule microarray, 635 nm fluorescence scan, primary screen (AID 1107); details: INHBA, higher = more signal;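 also: mouse activin A protein probed at 4.33 µg/mL on printed slides; score merges bound-protein fluorescence near 667 nm with spot signal-to-noise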

Compound | composite z-score [1] | z-score [2] | z-score [3] | z-score [4] | composite z-score [5] | z-score [6] | composite z-score [7] | composite z-score [8] | composite z-score [9] | composite z-score [10] | composite z-score [11] | composite z-score [12] | composite z-score [13] | z-score [14] | composite z-score [15] | composite z-score [16] | composite z-score [17] | composite z-score [18] | composite z-score [19] | composite z-score [20]
CN1CCC(CCCO)=CC1c1cccs1 (stereo not given) | -0.0029 | -1.69 (inactive) | -0.327 (inactive) | -0.489 (inactive) | -0.93 | 0.345 (inactive) | -0.166 | 0.0615 | 0.0121 | -0.108 | 0.238 | -0.391 | -0.141 | 0.697 (inactive) | -0.095 | 0.0706 | -0.185 | -0.61 | 0.208 | 0.233
O=C1O[C@@H](c2ccccc2)[C@@H](c2ccccc2)N2[C@@H](c3ccc(OCCO)cc3)[C@]3(C(=O)Nc4ccc(C#CC5=CCCCC5)cc43)[C@@H](C(=O)N3CCCCCCC3)[C@H]12 | 1.53 | 1.1 (inactive) | -1.09 (inactive) | 2.13 (inactive) | 3.98 | 0.29 (inactive) | 1.6 | 1.78 | 1.03 | 1.26 | 1.66 | 2.71 | 1.43 | -0.447 (inactive) | 1.32 | 1.33 | 1.71 | 1.58 | 2.08 | 1.91
O=C(NC1CC1)[C@@H]1c2ccccc2C(=O)N(C2Cc3ccccc3C2)[C@H]1c1ccc(CO)cc1 | 1.44 | -0.0411 (inactive) | 0.682 (inactive) | -0.514 (inactive) | 3.1 | 0.628 (inactive) | -0.0441 | 0.976 | 0.722 | -0.16 | 0.188 | -0.053 | 0.438 | 0.199 (inactive) | 0.467 | 1.3 | 0.473 | 0.53 | 0.951 | 0.338
CCOC(=O)C[C@H]1[C@H](OC(=O)c2ccc(-c3ccccc3)cc2)[C@@H](NC(=O)c2ccccc2)c2cc(OCCCO)ccc2N1C(=O)c1ccc2ccccc2n1 | 0.316 | -1.04 (inactive) | 0.0452 (inactive) | 0.545 (inactive) | 1.23 | -0.751 (inactive) | 0.0769 | 0.0388 | 0.742 | -0.0031 | -0.0092 | 0.32 | 0.339 | 0.00513 (inactive) | 0.47 | 0.538 | -0.0158 | 0.309 | 0.234 | -0.466
COCCCNC(=O)[C@@H]1c2ccccc2C(=O)N(Cc2ccccc2)[C@H]1c1ccc(CO)cc1 | 0.726 | -1.29 (inactive) | -0.0108 (inactive) | -0.212 (inactive) | 1.53 | -0.167 (inactive) | 0.384 | 0.525 | 0.109 | 0.236 | 0.698 | 0.698 | 0.655 | -0.403 (inactive) | 0.223 | 0.437 | 0.851 | 0.197 | 0.549 | 0.353
CCCC1(C(=O)OC)C=C2C(=C(c3ccccc3)C(=O)C2C)CN1 (stereo not given) | -0.406 | 0.283 (inactive) | 0.312 (inactive) | 0.763 (inactive) | 1.64 | -0.375 (inactive) | 0.248 | -0.533 | 0.0144 | 0.0384 | -0.495 | 0.717 | 1.16 | -1.14 (inactive) | -0.157 | -0.636 | -0.278 | -0.0458 | -0.704 | 1.44
C=CCNC(=O)[C@H]1[C@@H]2C(=O)O[C@@H](c3ccccc3)[C@@H](c3ccccc3)N2[C@@H](c2ccc(O)cc2)[C@]12C(=O)Nc1ccc(C#CCCO)cc12 | 0.586 | 1.35 (inactive) | 1.84 (inactive) | 1.13 (inactive) | 1.97 | 0.515 (inactive) | -0.0915 | -0.325 | -0.356 | -0.201 | 0.526 | 0.0418 | 0.198 | 0.0704 (inactive) | -0.818 | -0.572 | -0.326 | -0.561 | 0.0898 | 0.629
COc1cc2c(cc1O)C(c1cccs1)N(Cc1ccc([N+](=O)[O-])o1)CC2 (stereo not given) | 0.298 | -2.77 (inactive) | -4.47 (inactive) | -2.27 (inactive) | 1.02 | -0.73 (inactive) | 0.156 | -0.419 | 0.32 | -0.0859 | 1.15 | 0.728 | 0.27 | -0.505 (inactive) | 0.876 | 0.0693 | -0.033 | -0.0839 | -0.466 | -0.131
COCCOC(=O)N1C(=O)[C@@]2(c3cc(C#CC4(O)CCCCCC4)ccc31)[C@H](c1ccccc1OCCO)N1[C@H](c3ccccc3)[C@H](c3ccccc3)OC(=O)[C@H]1[C@@H]2C(=O)N1CCc2cc(OC)c(OC)cc2C1 | 1.55 | 2.46 (inactive) | 2.71 (inactive) | 5.86 (inactive) | 2.96 | 0.339 (inactive) | -0.0903 | 1.24 | 1.05 | 0.0092 | 1.09 | 0.0591 | 0.179 | 0.202 (inactive) | 0.99 | 0.929 | 0.345 | 0.528 | 0.0815 | -0.0614
O=C1OCCC=C[C@H]2OC34C=CCN(Cn5nnc6ccccc65)C(=O)[C@H]3N(CCO)C(=O)[C@@H]4C12 (stereo not given in full) | -0.312 | -0.352 (inactive) | 0.785 (inactive) | -0.422 (inactive) | -0.316 | 2.26 (inactive) | -0.135 | -1.26 | -0.491 | -0.345 | 1.34 | 0.362 | 0.254 | -0.456 (inactive) | -1.55 | -1.6 | -1.77 | -1.04 | -1.64 | -0.539
